IEC-6 cytotox: counter-screen for KLF5 inhibitors: cytotoxicity in IEC-6 cells. inhibition, % at 5 µM. actives 0.78% (n = 290,000). IEC-6 cytotoxicity, luminescence viability; in the data active = inhibition above about 22%;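 note: 0% = plate median of test compound wells and 100% = cytotoxic reference compound wells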
BaF3 parental: reduces parental Ba/F3 cell viability, JAK2V617F counter-screen; inhibition, % at 5.6 µM; CellTiter-Glo ATP luminescence; AID 1486; actives 1.1% (n = 220,000);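 active = inhibition above a per-campaign cutoff, the mean inhibition of all tested compounds plus 3 SD, cut at about 27% in these data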;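 note: 0% = DMSO wells and 100% = JAK Inhibitor I control wells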
aSyn 5UTR inh: MLPCN primary screen, SNCA 5' untranslated region; alpha-synuclein 5'UTR reporter, inhibitor activity; actives 0.82% (n = 300,000); AID 1813; inhibition, % (tested at 7.5 µM); in the data active = inhibition above about 60%;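 note: H4 neuroglioblastoma cells stably carrying SNCA 5'UTR luciferase fusion; 0% = DMSO wells and 100% = positive control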
Ba/F3 V617F tox: loss of viability in JAK2V617F-driven Ba/F3 cells; Ba/F3 EpoR-JAK2V617F viability, ATP luminescence; inhibition, % at 5.6 µM; actives 1.1% (n = 220,000); AID 1446;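 active = inhibition above the campaign mean plus 3 SD over all tested compounds, cut at about 24% in these data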;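 note: cytokine-independent growth of Ba/F3 cells driven by EpoR plus mutant JAK2; 0% = DMSO-treated cells and 100% = JAK inhibitor I control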
APP transl inh: APP translation inhibition. SH-SY5Y APP 5'UTR-luciferase reporter, luminescence. inhibition, % at 2 µM. actives 0.82% (n = 190,000). AID 1285;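 active = inhibition above a set limit, derived from the sample mean plus 3 SD, cut at about 45% in these data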
KLF5 inhibitor: kruppel-like factor 5 inhibition; AID 1700; inhibition, % at 5 µM; actives 0.23% (n = 290,000); DLD-1 KLF5 promoter-luciferase reporter, luminescence;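 active = inhibition above a per-plate limit of that plate's mean compound inhibition plus 3 SD, cut at about 60% in these data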;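 note: 0% = DMSO wells and 100% = LY294002 at 200 µM; higher means less KLF5 promoter-driven luciferase light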
* marks the source's active call; other numbers are inactive results. Shown are actives, neighbours in structure and some others; about 2.2% of the full set was active somewhere.

For COc1ccc(S(=O)(=O)N2CCC(C(=O)NCC3CCCCC3)CC2)cc1 the results were IEC-6 cytotox 0, aSyn 5UTR inh 3 and KLF5 inhibitor -4.
Clc1cccc(Nc2ncnc3ccc(Br)cc23)c1 was read as IEC-6 cytotox 30*, BaF3 parental 6, aSyn 5UTR inh -51, Ba/F3 V617F tox 4, APP transl inh -8 and KLF5 inhibitor 2.
Screening CC(=O)n1cc(Nc2ccccc2C(=O)O)c2ccccc21 returned IEC-6 cytotox 3, BaF3 parental 1, aSyn 5UTR inh 33, Ba/F3 V617F tox -2, APP transl inh -7 and KLF5 inhibitor -5.
Screening CC#CC[N+](C)(C)CCCCCCCCCC returned IEC-6 cytotox 10, BaF3 parental 79*, aSyn 5UTR inh -9, Ba/F3 V617F tox 95* and KLF5 inhibitor 5.
`CC(C)C(C(=O)Nc1ccc2c(c1)OCCO2)N1C(=O)c2ccccc2C1=O` (configuration not stated) gave IEC-6 cytotox -6, BaF3 parental 94*, aSyn 5UTR inh -3, Ba/F3 V617F tox 0, APP transl inh -13 and KLF5 inhibitor 12.
`CSc1cccc(NC(=O)C(=O)NCc2ccccc2)c1` gave IEC-6 cytotox -10, BaF3 parental 1, aSyn 5UTR inh -14, Ba/F3 V617F tox -1 and KLF5 inhibitor -4.
For N=c1n(CCN2CCCC2)c2ccccc2n1CC(O)c1ccc(Cl)c(Cl)c1 (configuration not stated) the results were IEC-6 cytotox 101*, BaF3 parental 104*, aSyn 5UTR inh -45, Ba/F3 V617F tox 102*, APP transl inh 4 and KLF5 inhibitor 0.
C=CC[N+](C)(C)C/C(Cl)=C(\Cl)c1ccccc1 was read as IEC-6 cytotox 4, BaF3 parental 27*, aSyn 5UTR inh 1, Ba/F3 V617F tox 26*, APP transl inh 19 and KLF5 inhibitor -19.
For COc1cccc(NC(=O)C(NCCc2ccc(S(N)(=O)=O)cc2)c2ccccc2)c1 (configuration not stated) the results were IEC-6 cytotox 5, aSyn 5UTR inh 31 and KLF5 inhibitor -21.
Screening CCC(CNc1cc(OC)cc2cccnc12)NC1CCCCC1 (configuration not stated) returned IEC-6 cytotox 2, BaF3 parental 27*, aSyn 5UTR inh -17, Ba/F3 V617F tox 43* and KLF5 inhibitor -15.
For Cc1cc(=O)[nH]c(N/N=C/c2ccccn2)n1 the results were IEC-6 cytotox 2, BaF3 parental 2, aSyn 5UTR inh 74*, Ba/F3 V617F tox 10, APP transl inh 65* and KLF5 inhibitor -33.
For O=C1CCCc2ccccc2N1Cc1ccc(F)cc1 the results were IEC-6 cytotox -2, BaF3 parental 6, aSyn 5UTR inh -11, Ba/F3 V617F tox 0, APP transl inh 2 and KLF5 inhibitor 8.
`CCN1CCc2c(sc(N)c2C#N)C1` gave IEC-6 cytotox 1, BaF3 parental 1, aSyn 5UTR inh 7, Ba/F3 V617F tox -2, APP transl inh 66* and KLF5 inhibitor 18.
O=C(N1CCCCC1)N1CCN(C(=O)N(c2ccccc2)c2ccccc2)CC1 was read as IEC-6 cytotox 3, BaF3 parental 8, aSyn 5UTR inh 1, Ba/F3 V617F tox 1, APP transl inh 6 and KLF5 inhibitor -28.
Screening CCN(CC)CCN1C(=O)/C(=C\c2ccc(Cl)c([N+](=O)[O-])c2)SC1=Nc1ccc(OC)cc1 returned IEC-6 cytotox 13, aSyn 5UTR inh 74* and KLF5 inhibitor 13.
`Cc1ccc2[nH]c3c(N4CCc5ccccc5C4)ncnc3c2c1` gave IEC-6 cytotox 17, BaF3 parental 49*, aSyn 5UTR inh -3, Ba/F3 V617F tox 44*, APP transl inh -10 and KLF5 inhibitor 0.
Screening CN(C)c1ccc(CNc2ccc3c(c2)ncn3C)cc1 returned IEC-6 cytotox 6, BaF3 parental 33*, aSyn 5UTR inh -8, Ba/F3 V617F tox 21, APP transl inh -3 and KLF5 inhibitor -4.
Screening Cc1nc2ccc(NC(=O)c3ccccc3)cc2s1 returned IEC-6 cytotox -1, BaF3 parental 2, aSyn 5UTR inh -106, Ba/F3 V617F tox -1, APP transl inh -82 and KLF5 inhibitor -94.
`CC1CCC(C(C)C)C(OCC[N+](C)(C)C)C1` (configuration not stated) gave IEC-6 cytotox 4, BaF3 parental 42*, aSyn 5UTR inh -11, Ba/F3 V617F tox 37*, APP transl inh 12 and KLF5 inhibitor 3.
For Cn1c(=N)n(CC(=O)c2ccc(Br)cc2)c2ccccc21 the results were aSyn 5UTR inh 36.
Screening CCSc1nsc(NC(=O)Nc2ccccc2F)n1 returned IEC-6 cytotox -3, aSyn 5UTR inh -183 and KLF5 inhibitor -155.
For Cn1c(-c2ccccn2)[n+](C)c2ccccc21 the results were IEC-6 cytotox 0, BaF3 parental 17, aSyn 5UTR inh -1, Ba/F3 V617F tox 8, APP transl inh -1 and KLF5 inhibitor -37.
Screening CCCC(=O)NC(c1ccco1)c1cc([N+](=O)[O-])c2cccnc2c1O (configuration not stated) returned IEC-6 cytotox -5, BaF3 parental 7, aSyn 5UTR inh -15, Ba/F3 V617F tox 2, APP transl inh -7 and KLF5 inhibitor -19.
Screening O=C1CN(C(=O)Cn2ncc(Cl)c(Cl)c2=O)c2ccccc2N1 returned IEC-6 cytotox 18, BaF3 parental -5, aSyn 5UTR inh 3, Ba/F3 V617F tox 4, APP transl inh 90* and KLF5 inhibitor 0.
Nc1c(N=Nc2ccccc2F)c(=O)[nH]n1-c1ccccc1 was read as IEC-6 cytotox 5, BaF3 parental 7, aSyn 5UTR inh -125, Ba/F3 V617F tox 4, APP transl inh -61 and KLF5 inhibitor -42.
Screening O=C(c1cccnc1)N1CCN(C/C=C/c2ccccc2)CC1 returned IEC-6 cytotox 3, BaF3 parental 6, aSyn 5UTR inh 15, Ba/F3 V617F tox 0, APP transl inh -9 and KLF5 inhibitor -18.
Screening N#CC1=C(N)OC2=C(CCc3ccccc32)C1c1ccccc1 (configuration not stated) returned IEC-6 cytotox 0, BaF3 parental 3, aSyn 5UTR inh 70*, Ba/F3 V617F tox 1, APP transl inh 96* and KLF5 inhibitor -51.
Screening O=c1cc(-c2ccccc2)[nH]n2cnnc12 returned IEC-6 cytotox 0, aSyn 5UTR inh -4 and KLF5 inhibitor -36.
For O=C(COc1ccc(/C=N/NC(=O)c2cc3ccccc3o2)cc1Br)Nc1ccccc1 the results were IEC-6 cytotox -1, BaF3 parental 0, aSyn 5UTR inh 116*, Ba/F3 V617F tox -1, APP transl inh -27 and KLF5 inhibitor 14.
CC(=O)N(c1nnc(-c2ccc(C)cc2)s1)C1CCCC1 was read as IEC-6 cytotox -2, aSyn 5UTR inh -83 and KLF5 inhibitor -83.

Compound activity deposited in PubChem by several laboratories.
